Source: PubChem BioAssay AID1863 (Southern Research Specialized Biocontainment Screening …, 2009)
Among all 300,000 compounds or so, about 480 (0.16%) were called active.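 How the source made its calls: active means inhibition over 29.93%, a cutoff 3 SD above the screen mean, later confirmed by dose response; inconclusive means inhibition over 29.93% but no dose response follow-up; inactive means inhibition at most 29.93% or unconfirmed.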 These entries were drawn from the full list. Potency and affinity values are given separately.

test: PhoP-dependent GFP reporter repression – Salmonella Typhimurium, primary screen (AID 1863);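 further: 0% = low Mg2+ inducing control and 100% = high Mg2+ repressing control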; settings: S. Typhimurium PhoP-regulated promoter GFP reporter, 4 h; at 50 µM; stronger effect = higher value

inhibition, inactive:
CCCCCC[N+](C)(C)CCSSCC[N+](C)(C)CCCCCC -6.44%, C[N+](C)(C)CCCCCC[N+](C)(C)C -9.93%, C[N+](C)(C)CCCCCCCCCC[N+](C)(C)C -6.25%, C#CC[N+](C)(C)CCCCCCCCCC 8.05%, CCN(CC)CCCNC(=O)c1c(O)c2cc(F)cc3c2n(c1=O)C(C)CC3 (configuration not stated) 8.52%, CC1CCc2cc(F)cc3c(O)c(C(=O)NCCN(C)C)c(=O)n1c23 (configuration not stated) 2.46%, CN1CCN(c2c(F)cc3c(=O)c(C(=O)O)cn4c3c2SCC4)CC1 -8.39%, O=C(c1cncc(Br)c1)N1CCN(S(=O)(=O)c2ccccc2C(F)(F)F)CC1 -1.26%, Cc1ccc(C(=O)N/C(=C\c2cccnc2)C(=O)N2CCCC2)cc1 -6.95%, Cc1ccc(C2=Nc3ccccc3NC(C)(c3ccc(C)o3)C2)o1 (configuration not stated) -5.88%, Cc1nnsc1S(=O)c1ccc(Cl)c(Cl)c1 (configuration not stated) 3.99%, N#Cc1ccccc1CSCCNC(=O)Cc1c(F)cccc1Cl -5.66%, COc1cccc(Cn2c(C3CC3)nc3ccc(NC(=O)c4ccco4)cc3c2=O)c1 -9.67%, Cc1ccc(-c2nn(-c3ccccc3)cc2CSC(=N)N)cc1 2.16%, OCc1cn(-c2ccccc2)nc1-c1ccc(-c2nn(-c3ccccc3)cc2CO)cc1 14.7%, O=C(O)Cc1cn(-c2ccccc2)nc1-c1ccccc1 -1.05%, OCc1cn(-c2ccccc2)nc1-c1ccc(Br)cc1 -1.5%, CC1=Nn2c(nc3sc4c(c3c2=O)CCCC4)SC1 -2.64%, Cc1cnc(NC(=O)c2ccncc2)s1 1.84%, C=CCOC(=O)C1=C[C@@H](c2ccc(Br)cc2)[C@H](CCCO)[C@@H](OCC)O1 -3.82%, COc1cc(NS(=O)(=O)c2ccc(NS(=O)(=O)c3ccc(C)cc3)cc2)nc(OC)n1 12.1%, COCC(=O)Nc1ccc(N2CCN(c3ccccc3)CC2)c(F)c1 21.5%, Cc1ccc(SCCc2ccc(C)nc2)cc1 9.59%, CCNC(=S)NNC(=O)c1ccccc1Cl 8.03%, COCCCNC(=S)NNC(=O)c1ccccn1 8.59%, C=CCOC(=O)C1=C(C)NC(SCC(=O)Nc2nccs2)=C(C#N)C1c1cccs1 (configuration not stated) -14.1%, CCOC(=O)Cn1cnc2sc(C(=O)OC)c(C)c2c1=O -1.36%, O=C(Nc1ccccc1)Nc1ccc(F)c([N+](=O)[O-])c1 8.9%, O=C(Nc1ncc([N+](=O)[O-])s1)c1ccccc1Br -1.22%, Cc1ccc(NC(=O)Nc2ccccc2)cc1[N+](=O)[O-] -2.21%, O=C(CCS(=O)(=O)c1ccccc1)Nc1ncc([N+](=O)[O-])s1 11.2%, O=C(Nc1ccc(Cl)c(Cl)c1)Nc1ccccn1 8.31%, O=C(Nc1ccc(Cl)c(Cl)c1)Nc1ccccc1C(=O)O 4.95%, CCN(CC)P(=O)(c1ccccc1)c1c(C)nc2ccccn12 (configuration not stated) -1.09%, CC12CCC(C(=O)NC3CCCC3)(CC1=O)C2(C)C (configuration not stated) -12.7%, COc1ccc(-c2nnn(CC(=O)N(CC3CCCO3)C(C(=O)NC(C)(C)C)c3ccco3)n2)cc1OC (configuration not stated) 2.77%, COCCCNC(=O)CN(c1cc(Cl)cc(Cl)c1)S(C)(=O)=O -4.71%, N#CCOc1nc(N2CCOCC2)nc(N2CCOCC2)n1 -1.4%, COc1ccc(CN(CC(=O)NCC2CCCO2)C(=O)CNS(=O)(=O)c2ccc(C)cc2)cc1 (configuration not stated) -1.33%, CC(NC(=O)C1CCN(S(=O)(=O)c2ccc3nc4c(c(C(=O)O)c3c2)CCCC4)CC1)c1ccccc1 (configuration not stated) -8.3%, CCN(CC)S(=O)(=O)c1ccc(OC)c(NS(=O)(=O)Cc2ccccc2)c1 6.46%, O=C(O)c1cccc(Nc2ncnc3sccc23)c1 -0.32%, COc1ccccc1N1CCN(CC(=O)c2c(C)[nH]c3cc(C)ccc23)CC1 -0.55%, CC(C)c1nnc(NC(=O)c2ccc(S(=O)(=O)N3CCOCC3)cc2)s1 -9.01%, O=C(NCCC1=CCCCC1)c1ccc2c(c1)N(Cc1ccccc1)C(=O)CS2 6.9%, CCn1c(/C=C/N(C)c2ccccc2)[n+](CC)c2ccc(Cl)cc21 -2.39%, CCOC(=O)c1ccc2c(c1)n(CC)c(/C=C/N(C)c1ccccc1)[n+]2CC -11%, COc1ccc(C(=O)N2CCN(Cc3ccccc3)CC2)cc1[N+](=O)[O-] -3.7%, O=C(NCCCn1ccnc1)c1ccc(Br)cc1 12.6%, O=C(Oc1c(Cl)cc(Cl)c2cccnc12)c1cccs1 14.3%, O=C(Oc1ccc(Cl)c2cccnc12)c1ccco1 19.6%, Cc1ccc(S(=O)(=O)Nc2ccc(O)c3cccnc23)cc1 6.3%, Cc1ccc(S(=O)(=O)Nc2ccc(O)c3ncccc23)cc1 10.5%, Oc1c(I)cc(I)c2cccnc12 -1.32%, Oc1c(Cl)cc(CN2CCCCC2)c2cccnc12 14.1%, O=c1oc2ccccc2c(O)c1Cc1cc(Cl)c2cccnc2c1O -10%, Clc1cc2cccnc2c2ccccc12 2.15%, CCC(=O)c1cc2c(cc1NC(=O)c1ccccc1)OCCO2 5.62%, CN(C)S(=O)(=O)c1ccc(N2CCCC2)c(C(=O)Nc2nc(-c3ccc(F)c(F)c3)cs2)c1 3.09%, Cc1ccc(CN2C(=O)NC(Cc3c[nH]c4ccccc34)C2=O)cc1 (configuration not stated) 4.26%, COC(=O)c1cc(NC(=O)CC2SCCNC2=O)cc(C(=O)OC)c1 (configuration not stated) -10.7%, COc1ccc(/C=N/Nc2cc(N(C)C)nc(N(C)C)n2)cc1 -15.8%
